Five molecules from PubChem BioAssay can be followed below.

SMILES strings stand for the structures. A number with no mark means an inactive call. For part of these data: Entries with a potency or affinity are not part of this list. Some of the results follow. Active and inactive are the calls of the source.

Test [1] deals with Inward rectifier potassium channel 2 (Mus musculus) (UniProt P35561). The test can be described thus: mouse Kir2.1 channel blockers, retest, confirmation, cell-based, FluxOR thallium flux, duplicate (AID 2032;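 active means Primary-screen hit whose thallium flux fell at least 3 control SD below untreated wells in both duplicates, with normal baseline fluorescence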). The conditions noted are these: Kir2.1-expressing cells, FluxOR thallium flux fluorescence, at 10 µM; hits give low values.
Inward rectifier potassium channel 2 (Mus musculus), sequence (P35561 whole entry, looked up): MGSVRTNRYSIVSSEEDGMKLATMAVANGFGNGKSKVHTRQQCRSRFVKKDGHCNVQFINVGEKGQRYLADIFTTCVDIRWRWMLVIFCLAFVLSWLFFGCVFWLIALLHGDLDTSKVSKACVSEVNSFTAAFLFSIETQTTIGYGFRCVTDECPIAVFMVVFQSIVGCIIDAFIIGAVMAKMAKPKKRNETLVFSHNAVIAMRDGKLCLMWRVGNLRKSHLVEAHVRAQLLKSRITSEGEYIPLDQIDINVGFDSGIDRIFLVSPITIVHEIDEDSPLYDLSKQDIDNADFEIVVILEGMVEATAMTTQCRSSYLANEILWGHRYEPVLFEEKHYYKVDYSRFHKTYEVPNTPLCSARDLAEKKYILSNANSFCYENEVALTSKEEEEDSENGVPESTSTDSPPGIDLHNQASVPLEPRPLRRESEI
Test [2] can be described thus: nonspecific thallium flux effects in parental HEK293 cells, confirmation, counter-screen for Kir2.1 inhibitor project, cell-based, FluxOR thallium flux, duplicate, single concentration (AID 2105;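 active means dye signal at least 3 control SD above or below untreated wells in both duplicates, raw fluorescence within 3, either direction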). The following applies: FluxOR thallium flux fluorescence, at 10 µM; 0% = unstimulated blank wells. Background: A counterscreen serves to expose hits that act by an unwanted route or on another target.

A short description of test [3]: nonspecific thallium flux increase in parental CHO-K1, confirmation, counter-screen for KCNQ2 potentiator project, cell-based, FluxOR thallium flux, duplicate (AID 2282;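 active means signal rise of at least 3 SD above the untreated control mean, in both duplicate wells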;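 further: counter screen of KCNQ2 potentiator hits so any rise reflects channel-independent effects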). The following applies: parental CHO-K1 cells, FluxOR thallium flux fluorescence; at 10 µM; hits give high values; zero = vehicle mean+3SD, 100% = vehicle-minus-blank window.
For test [4], the target named is Potassium voltage-gated channel subfamily KQT member 1 (Homo sapiens) (UniProt P51787). The test can be described thus: human KCNQ1 channel potentiation off-target, confirmation, selectivity assay for KCNQ2 potentiator project, cell-based, CHO, FluxOR thallium flux (AID 2283;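 active means fluorescence ratio rise of at least 3 SD of vehicle wells above their mean, in both replicate wells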;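 further: 0% = vehicle mean plus 3 SD and 100% = vehicle minus unstimulated blank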). The conditions noted are these: CHO KCNQ1 stable, FluxOR thallium flux fluorescence; at 10 µM; hits give high values; beyond 3SD, as % of vehicle-control signal.
Potassium voltage-gated channel subfamily KQT member 1 (Homo sapiens), sequence (P51787 whole entry, looked up): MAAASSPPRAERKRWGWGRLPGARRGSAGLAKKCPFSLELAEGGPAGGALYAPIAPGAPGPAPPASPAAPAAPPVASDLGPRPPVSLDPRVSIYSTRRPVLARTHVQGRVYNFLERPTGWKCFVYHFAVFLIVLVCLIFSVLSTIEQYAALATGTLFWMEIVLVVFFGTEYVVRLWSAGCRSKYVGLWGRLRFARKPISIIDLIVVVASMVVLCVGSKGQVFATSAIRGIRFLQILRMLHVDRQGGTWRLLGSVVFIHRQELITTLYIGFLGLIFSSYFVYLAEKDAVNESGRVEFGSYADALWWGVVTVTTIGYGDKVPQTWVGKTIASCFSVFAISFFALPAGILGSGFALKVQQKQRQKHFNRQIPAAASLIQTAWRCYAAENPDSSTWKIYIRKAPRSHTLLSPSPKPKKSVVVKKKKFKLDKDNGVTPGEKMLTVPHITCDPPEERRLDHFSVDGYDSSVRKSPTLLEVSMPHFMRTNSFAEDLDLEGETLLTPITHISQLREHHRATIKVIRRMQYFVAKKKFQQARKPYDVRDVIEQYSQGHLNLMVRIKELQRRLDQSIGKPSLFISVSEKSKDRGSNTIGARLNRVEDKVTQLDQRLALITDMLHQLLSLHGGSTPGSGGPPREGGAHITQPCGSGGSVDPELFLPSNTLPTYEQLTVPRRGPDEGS

The target in test [5] is Potassium voltage-gated channel subfamily KQT member 2 (Rattus norvegicus) (UniProt O88943). Nature of the test: rat KCNQ2 channel potentiators, confirmation, cell-based, CHO, FluxOR thallium flux, duplicate (AID 2287;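 active means fluorescence ratio rising 3 SD or more over the vehicle control mean in both replicates, plus primary screen hit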;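 further: peak minus minimum thallium fluorescence divided by baseline after K/Tl stimulus; 0% = vehicle mean plus 3 SD and 100% = vehicle minus unstimulated blank difference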). The conditions noted are these: CHO-KCNQ2 cells, FluxOR thallium flux fluorescence; at 10 µM; hits give high values.
The target in test [6] is Inward rectifier potassium channel 2 (Mus musculus) (UniProt P35561). The test can be described thus: PubChem AID 2345.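 Further: 0% = vehicle mean plus 3 SD and 100% = vehicle minus no-stimulus blank window.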 The conditions noted are these: HEK293 Kir2.1, FluxOR thallium flux fluorescence; at 10 µM; hits give high values.
Test [7] deals with Potassium voltage-gated channel subfamily KQT member 2 (Rattus norvegicus) (UniProt O88943). The test can be described thus: potentiators of retigabine-insensitive KCNQ2 W236L, mechanism study for KCNQ2 potentiator project, cell-based, rat KCNQ2 W236L, CHO, automated patch clamp (AID 2558;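 active means current increase at least 3 SD of the untreated controls above them in both duplicate recordings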). The conditions noted are these: at 25 µM; outcome: automated patch clamp current. In general terms: The patch-clamp technique gives a direct electrical read-out from membranes.

Test [8] addresses Voltage-gated inwardly rectifying potassium channel KCNH2 (Homo sapiens) (UniProt Q12809). Nature of the test: hERG channel inhibition, counter-screen for Kir2.1 inhibitor project, cell-based, thallium flux (AID 2236).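 Further: host cells are CHO cells stably expressing hERG.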 The following applies: hERG-expressing cells, at 10 µM; hits give high values.
Test [9] has as its target Potassium channel subfamily K member 9 (Homo sapiens) (UniProt Q9NPC2). Nature of the test: KCNK9 channel inhibition, selectivity assay for Kir2.1 inhibitor project, cell-based (AID 2329). The conditions noted are these: KCNK9-expressing cells, ion flux inhibition, at 10 µM; hits give high values.
Test [10] concerns the target Inward rectifier potassium channel 2 (Mus musculus) (UniProt P35561). Nature of the test: mouse Kir2.1 channel blockers, Kir2.1 inhibitor project, cell-based, secondary, automated electrophysiology (AID 463252). The conditions noted are these: Kir2.1 cells, automated patch-clamp current inhibition, at 25 µM; hits give high values.
Test [11] can be described thus: parental HEK293 membrane potential modulation, confirmation, counter-screen for TRPC6 modulator project, cell-based (AID 488924;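 active means membrane potential signal moves up or down beyond 5 SD from buffer-only wells, on both duplicate plates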). The conditions noted are these: parental HEK293, membrane potential dye fluorescence; at 10 µM.
A short description of test [12]: modulation of acetylcholine-evoked membrane potential, parental HEK293, confirmation, counter-screen for TRPC6 modulator project, cell-based, second counter-screen, membrane potential dye (AID 488926;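 active means membrane potential signal drops by more than 5 SD from the mean control signal, in both duplicate plates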). The following applies: parental HEK293, membrane potential dye fluorescence; at 10 µM; after compound, maximal acetylcholine stimulation.
Test [13] has as its system Transient receptor potential cation channel subfamily C member 4 (mouse). The test can be described thus: TRPC4 modulation by TRPC6 hit compounds, confirmation, selectivity assay for TRPC6 modulator project, cell-based, HEK293 TRPC4/mu-opioid, membrane potential dye, mouse (AID 488927;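 active means membrane potential signal moved up or down beyond 5 SD of buffer control wells, in both duplicate plates, actives on both sides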;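 further: plate controls were assay buffer wells for no effect and DAMGO maximal-effect wells for full effect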). The following applies: membrane potential fluorescence, at 10 µM.
The subject of test [14] is TRPC4 (transient receptor potential cation channel C4), mouse. Nature of the test: TRPC4 inhibition by TRPC6 hit compounds, confirmation, selectivity assay for TRPC6 modulator project, cell-based, second screen, HEK293 TRPC4/mu-opioid, membrane potential dye (AID 488928;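 active means drop in membrane potential signal beyond 5 SD of the control wells in both duplicate plates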;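 further: TRPC4 counter screen for TRPC6 hits run under conditions tuned for TRPC6 not TRPC4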). The conditions noted are these: membrane potential dye fluorescence, at 10 µM, stimulated with maximal-effect DAMGO; hits give high values.

The target in test [15] is Short transient receptor potential channel 6 (Mus musculus) (UniProt Q61143). The test can be described thus: mouse TRPC6 channel inhibitors, confirmation, HEK293 cells, membrane potential dye, duplicate (AID 488960;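 active means fluorescence ratio falls more than 5 SD below the full-stimulation control mean, in both duplicate runs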;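 further: integrated fluorescence ratio of peak minus minimum over baseline after agonist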). The conditions noted are these: ACh-evoked depolarization, at 10 µM; hits give high values.
Short transient receptor potential channel 6 (Mus musculus), sequence (Q61143 whole entry, looked up): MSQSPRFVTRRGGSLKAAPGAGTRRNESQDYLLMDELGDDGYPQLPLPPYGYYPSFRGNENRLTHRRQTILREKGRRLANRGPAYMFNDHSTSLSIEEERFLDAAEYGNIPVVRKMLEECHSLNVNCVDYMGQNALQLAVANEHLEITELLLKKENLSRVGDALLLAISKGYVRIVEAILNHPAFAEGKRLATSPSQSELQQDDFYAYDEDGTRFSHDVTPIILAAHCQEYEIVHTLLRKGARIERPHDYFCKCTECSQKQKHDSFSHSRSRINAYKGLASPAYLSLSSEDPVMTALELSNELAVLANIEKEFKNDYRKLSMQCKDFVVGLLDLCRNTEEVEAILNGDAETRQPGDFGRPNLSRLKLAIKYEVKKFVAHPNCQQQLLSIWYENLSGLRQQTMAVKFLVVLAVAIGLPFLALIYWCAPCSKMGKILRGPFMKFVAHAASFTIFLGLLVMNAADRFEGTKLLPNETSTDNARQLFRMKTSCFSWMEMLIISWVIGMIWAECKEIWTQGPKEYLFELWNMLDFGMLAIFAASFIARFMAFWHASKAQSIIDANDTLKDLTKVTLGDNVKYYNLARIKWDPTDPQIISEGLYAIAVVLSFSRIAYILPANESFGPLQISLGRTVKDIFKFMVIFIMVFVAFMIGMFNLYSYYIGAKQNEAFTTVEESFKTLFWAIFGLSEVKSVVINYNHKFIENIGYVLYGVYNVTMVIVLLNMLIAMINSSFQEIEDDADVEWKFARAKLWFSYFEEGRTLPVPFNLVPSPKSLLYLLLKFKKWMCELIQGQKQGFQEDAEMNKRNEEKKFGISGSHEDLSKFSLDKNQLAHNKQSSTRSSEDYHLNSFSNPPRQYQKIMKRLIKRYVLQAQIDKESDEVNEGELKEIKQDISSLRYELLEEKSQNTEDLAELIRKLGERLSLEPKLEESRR
Test [16] shares this target. Nature of the test: mouse TRPC6 channel activators, confirmation, HEK293 cells, membrane potential dye, duplicate (AID 488961;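 active means ratio signal rise beyond 5 SD above unstimulated control wells' mean, seen in both duplicate runs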;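 further: plate controls were buffer EC0 wells for no effect and acetylcholine ECmax response for full effect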). The conditions noted are these: HEK293-TRPC6 membrane potential dye fluorescence, FDSS, at 10 µM; hits give high values.
Test [17] relates to TRPC4 beta (transient receptor potential cation channel C4), mouse. The test can be described thus: activators of mouse TRPC4 channel, confirmation, cell-based, Fluo4 calcium, HEK293 TRPC4beta/mu-opioid, duplicates, 10 µM (AID 2426;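 active means fluorescence ratio normalized to control raised more than 50% in primary screen plus both repeat runs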). The following applies: Fluo4 calcium fluorescence, at 10 µM; hits give high values.
Test [18] relates to transient receptor potential cation channel C4 beta (TRPC4), mouse. The test can be described thus: activators of mouse TRPC4 channel, confirmation, cell-based, second round, Fluo4, HEK293 TRPC4beta/mu-opioid, 1 µM (AID 2461;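 active means primary screen active and over 50% activation in each of two duplicate runs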). The conditions noted are these: Fluo4 calcium fluorescence, at 1 µM; hits give high values.
For test [19], the system named is TRPC4 (transient receptor potential cation channel C4 beta), mouse. Nature of the test: positive allosteric modulators of mouse TRPC4, confirmation, cell-based, second round, Fluo-4, HEK293 TRPC4beta/mu-opioid, 1 µM (AID 2554;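 active means primary screen hit whose fluorescence ratio, in both repeats, exceeds the weak agonist control mean by 3 SD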). The conditions noted are these: DAMGO EC20, Fluo-4 calcium flux, at 1 µM; hits give high values. Background: A change in cytosolic calcium serves as a functional read-out for many receptors and channels.

Test [20] deals with TRPC4 beta (transient receptor potential cation channel C4), mouse. Nature of the test: positive allosteric modulators of mouse TRPC4, confirmation, cell-based, Fluo-4, HEK293 TRPC4beta/mu-opioid (AID 2555;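 active means primary screen hit whose calcium fluorescence ratio, in both repeats, exceeds the weak agonist control mean by 3 SD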). The conditions noted are these: DAMGO EC20, Fluo-4 calcium flux, at 10 µM; hits give high values.
Test [21] deals with Short transient receptor potential channel 4 (Mus musculus) (UniProt Q9QUQ5). Nature of the test: inhibitors of mouse TRPC4 channel, confirmation, cell-based, Fluo4, HEK293 TRPC4beta/mu-opioid (AID 2636;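 active means calcium signal cut by more than 3 SD below the full-agonist control yet still positive, in both repeats and the earlier primary screen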). The conditions noted are these: DAMGO, Fluo4 calcium flux, at 10 µM; hits give high values.
Short transient receptor potential channel 4 (Mus musculus), sequence (Q9QUQ5 whole entry, looked up): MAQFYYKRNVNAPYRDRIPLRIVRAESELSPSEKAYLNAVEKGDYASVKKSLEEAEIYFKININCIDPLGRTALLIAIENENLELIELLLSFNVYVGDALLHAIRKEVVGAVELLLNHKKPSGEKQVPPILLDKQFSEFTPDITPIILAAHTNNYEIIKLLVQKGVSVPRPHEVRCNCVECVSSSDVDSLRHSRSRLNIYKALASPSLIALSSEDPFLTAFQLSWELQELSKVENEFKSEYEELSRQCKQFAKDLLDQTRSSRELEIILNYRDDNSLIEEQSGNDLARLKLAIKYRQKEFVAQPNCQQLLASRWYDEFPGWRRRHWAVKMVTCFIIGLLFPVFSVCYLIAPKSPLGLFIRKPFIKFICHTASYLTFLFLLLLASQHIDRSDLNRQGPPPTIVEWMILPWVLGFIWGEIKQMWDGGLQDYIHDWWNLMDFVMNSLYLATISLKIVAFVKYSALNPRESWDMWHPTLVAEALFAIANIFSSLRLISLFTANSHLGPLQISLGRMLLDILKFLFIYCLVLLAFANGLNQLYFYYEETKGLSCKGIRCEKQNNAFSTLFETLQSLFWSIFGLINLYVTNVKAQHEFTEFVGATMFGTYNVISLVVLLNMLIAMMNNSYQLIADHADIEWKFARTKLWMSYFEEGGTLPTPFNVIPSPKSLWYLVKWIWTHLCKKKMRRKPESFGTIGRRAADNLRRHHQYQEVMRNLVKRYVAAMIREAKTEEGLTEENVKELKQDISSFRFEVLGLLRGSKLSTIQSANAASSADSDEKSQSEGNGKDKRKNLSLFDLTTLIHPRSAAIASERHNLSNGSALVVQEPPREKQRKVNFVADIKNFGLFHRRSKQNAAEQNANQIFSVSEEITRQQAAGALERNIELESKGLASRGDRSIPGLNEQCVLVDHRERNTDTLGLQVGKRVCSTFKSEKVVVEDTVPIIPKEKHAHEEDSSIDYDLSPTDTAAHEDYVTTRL
Test [22] has the same target. Nature of the test: inhibitors of mouse TRPC4 channel, confirmation, cell-based, second round, Fluo4, HEK293 TRPC4beta/mu-opioid, 1 µM (AID 2637;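 active means calcium signal ratio cut to more than 3 SD under the fully stimulated control mean yet still positive, in both repeats and the primary screen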). The following applies: Fluo4 calcium flux, DAMGO, at 1 µM; hits give high values.
For test [23] the target is unchanged. The test can be described thus: mouse TRPC4 channel activators, dose response, cell-based, HEK293 TRPC4/mu-opioid, Fluo-4 calcium (AID 434937;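 active means primary screen activator hit with a dose response curve and TRPC4 channel activation at any tested dose; inactive means no activation, no dose response, or not a primary hit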).
For test [24] the target is unchanged. The test can be described thus: TRPC4 positive allosteric modulators, dose response, cell-based, HEK293 TRPC4/mu-opioid, Fluo-4 calcium, EC20 DAMGO (AID 434941;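 active means earlier screen potentiator hit that boosts the TRPC4 ion channel at some dose, with a dose response; inactive means no potentiation, no dose response, or not a prior hit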;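 further: calcium entry triggered by an EC20 dose of DAMGO at the co-expressed mu-opioid receptor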).
For test [25] the target is unchanged. Nature of the test: mouse TRPC4 channel inhibitors, dose response, cell-based, HEK293 TRPC4/mu-opioid, Fluo-4 calcium (AID 434942;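 active means primary screen inhibitor hit that blocks the TRPC4 channel at some tested dose, yielding a dose curve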).
Test [26] addresses Short transient receptor potential channel 6 (Mus musculus) (UniProt Q61143). The test can be described thus: inhibition of mouse TRPC6 channel, confirmation, selectivity assay for TRPC4 inhibitor project, cell-based, HEK293, membrane potential dye, duplicate (AID 434948;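 active means active in primary screen and both duplicates, each dropping signal beyond three positive-control SD with fluorescence still positive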). The following applies: HEK293 TRPC6, membrane potential dye fluorescence, at 10 µM, stimulated with maximal-effect acetylcholine; hits give high values.

Test [27] shares this target. Nature of the test: activation of mouse TRPC6 channel, confirmation, selectivity assay for TRPC4 activator project, cell-based, HEK293, membrane potential dye, duplicate (AID 434950;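 active means membrane potential signal rise above negative control mean plus 3 SD in both duplicates, also active in the earlier TRPC4 screen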). The following applies: HEK293 TRPC6, membrane potential fluorescence, at 10 µM; hits give high values.
For test [28] the target is unchanged. Nature of the test: TRPC6 potentiation by TRPC4 potentiator hits, confirmation, selectivity assay for TRPC4 potentiator project, HEK293 cells, membrane potential dye, duplicate (AID 434952;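 active means compound raising the membrane signal above positive-control mean plus 3 SD in both repeats, and a primary screen hit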). The conditions noted are these: HEK293 TRPC6, membrane potential dye fluorescence, at 10 µM, maximal acetylcholine added after compound; hits give high values.
For test [29], the target named is Short transient receptor potential channel 4 (Mus musculus) (UniProt Q9QUQ5). The test can be described thus: calcium flux activators in TRPC4/5HT1a cells, counter-screen for TRPC4 activator project, cell-based, second counter screen, HEK293 TRPC4/5HT1a, Fluo-4 (AID 434977;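 active means calcium signal rise above buffer-control mean plus 5 SD in both duplicates, and also a hit in the primary screen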). The following applies: Fluo-4 calcium flux, at 10 µM; hits give high values.
Test [30] in a line: calcium flux inhibitors in TRPC4/5HT1a cells, confirmation, counter-screen for TRPC4 inhibitor project, cell-based, second counter screen, HEK293 TRPC4/5HT1a, Fluo-4 (AID 434978;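 active means primary screen active whose calcium signal fell more than 3 SD beyond the full-serotonin control mean in both duplicate plates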;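 further: serotonin given first at submaximal then at maximal dose after compound preincubation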). The conditions noted are these: Fluo-4 calcium flux, at 10 µM, serotonin added to trigger calcium flux; hits give high values.
Test [31] has as its system TRPC4 (mouse), co-expressed with 5HT1a in HEK293. The test can be described thus: calcium flux potentiators in TRPC4/5HT1a cells, confirmation, counter-screen for TRPC4 potentiator project, cell-based, second counter screen, HEK293 TRPC4/5HT1a, Fluo-4 (AID 434979;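 active means signal rise over 3 SD above mean of control wells given weak agonist, in both repeats and first screen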). The following applies: Fluo-4 calcium flux, at 10 µM, serotonin added at its EC20 dose; hits give high values.

Test [32] is described as follows: calcium flux activation in mu-opioid HEK293 cells, confirmation, counter-screen for TRPC4 activator project, cell-based, HEK293 mu-opioid receptor line (AID 449723;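 active means hit in primary screen, with calcium signal over 5 SD above buffer well mean in both duplicates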;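 further: counter screen cells carry the mu-opioid receptor alone and lack TRPC4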). The conditions noted are these: Fluo-4 calcium fluorescence, at 10 µM; hits give high values.
Test [33] is described as follows: calcium flux enhancement in mu-opioid HEK293 cells, confirmation, counter-screen for TRPC4 allosteric potentiator project, cell-based, HEK293 mu-opioid receptor line (AID 449724;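 active means calcium signal rise more than 3 SD above the low-dose agonist control mean, in both duplicate plates and the primary screen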;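 further: HEK293 cells carrying mu-opioid receptor only with no TRPC4 channel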). The following applies: Fluo-4 calcium flux, at 10 µM, compound added before EC20 DAMGO stimulus; hits give high values.

Voltage-gated inwardly rectifying potassium channel KCNH2 (Homo sapiens), sequence (Q12809 whole entry, looked up): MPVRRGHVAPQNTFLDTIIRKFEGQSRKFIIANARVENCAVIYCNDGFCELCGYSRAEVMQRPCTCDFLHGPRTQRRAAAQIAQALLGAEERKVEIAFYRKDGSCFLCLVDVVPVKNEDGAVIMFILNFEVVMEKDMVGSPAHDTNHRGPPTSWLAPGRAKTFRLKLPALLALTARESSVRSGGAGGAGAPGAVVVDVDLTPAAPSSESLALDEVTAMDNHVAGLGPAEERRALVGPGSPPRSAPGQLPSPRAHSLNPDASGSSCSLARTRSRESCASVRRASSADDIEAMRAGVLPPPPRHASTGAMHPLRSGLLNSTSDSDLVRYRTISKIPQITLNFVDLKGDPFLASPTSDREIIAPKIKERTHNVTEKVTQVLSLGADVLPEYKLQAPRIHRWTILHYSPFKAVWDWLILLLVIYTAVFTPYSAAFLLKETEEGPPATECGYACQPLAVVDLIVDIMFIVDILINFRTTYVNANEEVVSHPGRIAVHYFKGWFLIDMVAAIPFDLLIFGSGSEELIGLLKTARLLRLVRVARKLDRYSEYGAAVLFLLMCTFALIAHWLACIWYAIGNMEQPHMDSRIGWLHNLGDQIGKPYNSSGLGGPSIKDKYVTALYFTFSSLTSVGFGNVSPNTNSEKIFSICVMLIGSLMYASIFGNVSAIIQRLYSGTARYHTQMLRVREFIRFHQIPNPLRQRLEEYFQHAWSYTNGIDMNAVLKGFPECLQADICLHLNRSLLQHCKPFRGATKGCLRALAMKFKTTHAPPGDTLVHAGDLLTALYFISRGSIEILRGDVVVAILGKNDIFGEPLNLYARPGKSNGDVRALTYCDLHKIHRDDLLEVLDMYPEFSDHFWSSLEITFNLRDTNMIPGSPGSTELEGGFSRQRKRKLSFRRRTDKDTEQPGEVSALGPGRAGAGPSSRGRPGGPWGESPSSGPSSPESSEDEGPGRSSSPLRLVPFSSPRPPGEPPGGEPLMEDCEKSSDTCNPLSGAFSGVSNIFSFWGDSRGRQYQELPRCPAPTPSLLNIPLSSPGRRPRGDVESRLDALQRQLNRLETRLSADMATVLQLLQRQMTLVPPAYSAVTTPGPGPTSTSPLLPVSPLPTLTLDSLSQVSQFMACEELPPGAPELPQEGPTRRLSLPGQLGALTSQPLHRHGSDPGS

Turning to `Cc1ccc(NC(=O)C2CC2c2ccccc2)cc1` (stereo unspecified), the molecule was classed as inactive in [1], in [2] and in test [7]. Further, the activity increase over 3SD of controls in [3] is 58.6% (active). Besides, the activation over 3SD threshold in test [4] was 64.2% (active). Besides, the potentiation, less the hit threshold in [5] is 26.2% (active). For the same molecule, the activity over 3SD threshold in [6] was -35.9%.
Turning to `CC(NCc1ccccc1OC1CCCC1)c1ccccc1` (stereo unspecified), in test [1], the Tl flux remaining, % of negative control (hits give low values) was 23.5% (active). The result in test [2], in [8], in [9] and in [12] was inactive. Moreover, the inhibition – broadly, the relative decrease from the control value, in per cent – in [10] was 23.4% (active); in [14], 79.5% (active); in [15] it was 83% (active). Also, the membrane potential signal change in test [11] was 416% (active). Moreover, in test [13], the percent change from control (negative = decrease, positive = increase) is 114% (active). Moreover, in test [16], the activation is 122% (active).
Turning to `Cc1ccc(Nc2c3c(nc4ccccc24)CCC3)cc1`, the Tl flux remaining, % of negative control (hits give low values) in test [1] was 16% (active). The result in test [2] and in [9] was inactive. In addition, the inhibition was 61% (active) in [8] and 83.9% (active) in [10].
Regarding `CC(C)(c1ccccc1)c1ccc(OCCN)cc1`, the Tl flux remaining, % of negative control (hits give low values) in test [1] is 30.5% (active). For the same molecule, the outcome in [2], in test [8] and in test [9] was inactive. Also, the inhibition in test [10] was 36.1% (active).
Turning to `COc1ccc(-c2n[nH]c(C)c2-c2ccccc2OC)c(O)c1`, the result in test [1], in test [2], in [17], in test [18], in test [19] and in test [20] was inactive. In addition, the result in test [21], in [22], in test [23], in [24], in [25] and in test [26] was inactive. Also, the call in test [27], in test [28], in test [29], in test [30], in test [31] and in test [32] was inactive. Also, the outcome in test [33] was inactive. In addition, the activity increase over 3SD of controls in test [3] is 28.7% (active). The activation over 3SD threshold in [4] is 56.3% (active). For the same molecule, the potentiation, less the hit threshold in test [5] was -12.6%. For the same molecule, the activity over 3SD threshold in [6] was -44.6%.
